Measured values as given in PubChem BioAssay.
The source made the active and inactive calls. How the calls were made is not given here.

target: Pantothenate synthetase (Mycobacterium tuberculosis (strain ATCC 25618 / H37Rv)) (UniProt P9WIL5); assay: Coupled enzyme confirmation of inhibitors against recombinant Mtb PanC (AID 375); conditions: coupled enzyme assay; at 10 µM, active compounds read high;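 further: 0% = full reaction with vehicle and 100% = no enzyme background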
Sequence (P9WIL5 whole entry, looked up): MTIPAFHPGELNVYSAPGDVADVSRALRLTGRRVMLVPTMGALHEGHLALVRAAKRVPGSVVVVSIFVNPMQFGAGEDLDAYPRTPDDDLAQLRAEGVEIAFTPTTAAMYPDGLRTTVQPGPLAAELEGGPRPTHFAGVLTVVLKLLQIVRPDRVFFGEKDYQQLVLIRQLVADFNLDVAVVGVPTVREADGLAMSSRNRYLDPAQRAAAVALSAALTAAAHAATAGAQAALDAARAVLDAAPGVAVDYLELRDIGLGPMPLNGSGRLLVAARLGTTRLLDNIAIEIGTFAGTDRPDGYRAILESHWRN

Row | SMILES | inhibition
1 | COc1ccccc1S(=O)(=O)Cc1ccc(C(=O)N2CCN(c3ccc(C)cc3)C(C)C2)o1 (stereo not drawn) | 13% (inactive)
2 | Cn1c(=O)n(Cc2ccccc2)c(=O)c2c1nc(NCC1CCCO1)n2Cc1ccccc1 (stereo not drawn) | 0% (inactive)
3 | Cc1ccc(C)c(S(=O)(=O)NCc2ccc(C(=O)N3CCN(C)CC3)cc2)c1 | 0% (inactive)
4 | CC(C)CN(CC(C)C)C(=O)CS(=O)(=O)Cc1ccccc1 | 0% (inactive)
5 | COc1ccc(-c2nnc3sc(-c4c(OC)cccc4OC)nn23)cc1 | 6% (inactive)
6 | Cc1csc2nc(CNC(=O)c3ccco3)cn12 | 0% (inactive)
7 | O=C(c1cccs1)c1cn(CC(=O)N2CCc3ccccc3C2)c2ccccc12 | 2% (inactive)
8 | O=C(O)CCC(=O)c1c[nH]c2ccccc12 | 3% (inactive)
9 | CC1(C)CC(=O)CC(C)(C)N1OC(=O)c1ccccn1 | 0% (inactive)
10 | Cc1ccc(C)c(Cn2c(=O)n(CCC(=O)NCc3ccco3)c(=O)c3sccc32)c1 | 9% (inactive)
11 | O=C(Nc1nnc(COc2ccc(F)cc2)s1)c1cccs1 | 5% (inactive)
12 | CCCNc1nc2c(c(=O)n(C)c(=O)n2C)n1Cc1cccc(C)c1 | 0% (inactive)
13 | CN1CCc2c(sc3c2c(=O)n(-c2cccc(Cl)c2)c2nncn32)C1 | 0% (inactive)
14 | CCN(CCO)C1CC(=O)N(c2ccccc2C)C1=O (stereo not drawn) | 0% (inactive)
15 | Cc1cc(NC(=O)c2ccccc2Oc2ccccc2)no1 | 12% (inactive)
16 | COc1ccccc1N1CCN(C/C(O)=C(\C#N)c2nc(-c3ccccc3)cs2)CC1 | 2% (inactive)
17 | CC(C)CCNC(=O)NC(=O)COc1ccccc1C#N | 4% (inactive)
18 | COc1cc(-c2nc(S(=O)(=O)c3ccccc3)c(N3CCOCC3)o2)cc(OC)c1OC | 8% (inactive)
19 | COc1ccccc1N1CCN(C(=O)CSc2nc(-c3ccccc3)cc(=O)[nH]2)CC1 | 1% (inactive)
20 | O=C(Nc1ccccc1C(=O)O)c1cccc(NC(=O)c2ccc(Br)o2)c1 | 0% (inactive)
21 | COc1ccccc1C(=O)Nc1ccccc1C(=O)N1CCCC1 | 1% (inactive)
22 | COc1ccccc1CNC(=O)Nc1cccs1 | 0% (inactive)
23 | CCC(=O)Nc1ccc(NC(=O)c2cccc(OC)c2)nc1 | 0% (inactive)
